In the library only some 3.4% were active in any assay of this set; here they are far more common.
TEAD-YAP block: TEAD-YAP interaction inhibition; actives 1.4% (n = 640,000); HEK-TIYL cells, TEAD-Gal4/YAP UAS-luciferase luminescence; AID 1259422; inhibition, % at 9.12 µM; in the data active means inhibition above about 32%;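 further: 0% = median of test compound wells and 100% = reference inhibitor wells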
GPR151 activ: activates the human receptor GPR151. Q8TDV0. PathHunter beta-arrestin GPR151 cells, luminescence. activation, % at 11.2 µM. actives 1% (n = 650,000). AID 1508602; in the data active means activation above about 4.9%;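 further: 0% = median of compound wells and 100% = cells with positive control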
Target sequence (Q8TDV0 whole entry, looked up): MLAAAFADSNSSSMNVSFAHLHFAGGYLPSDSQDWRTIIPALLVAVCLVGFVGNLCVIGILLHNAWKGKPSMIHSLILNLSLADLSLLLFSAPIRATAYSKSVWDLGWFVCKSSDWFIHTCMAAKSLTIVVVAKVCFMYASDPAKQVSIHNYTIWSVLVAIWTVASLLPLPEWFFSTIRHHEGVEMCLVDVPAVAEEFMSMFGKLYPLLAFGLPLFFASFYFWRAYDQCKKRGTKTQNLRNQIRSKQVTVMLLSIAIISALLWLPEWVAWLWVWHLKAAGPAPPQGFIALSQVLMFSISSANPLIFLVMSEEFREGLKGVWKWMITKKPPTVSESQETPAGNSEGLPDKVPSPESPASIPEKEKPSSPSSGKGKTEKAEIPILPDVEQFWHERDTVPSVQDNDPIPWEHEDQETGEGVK
MITF inh: inhibitors of human MITF; AlphaScreen MITF homodimerization, bead proximity signal; O75030; AID 1259374; inhibition, % at 2.6 µM; actives 0.91% (n = 650,000); in the data active means inhibition above about 50%;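 further: 0% = vehicle wells with protein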
FBW7 act: activators of human E3 ligase FBW7; Q969H0; AlphaScreen FBW7–phospho-cyclin E peptide binding, activator screen; normalized activity (activation), % at 26.1 µM; actives 0.13% (n = 650,000); AID 1259310; in the data active means normalized activity above about 1.9%;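 further: purified mutant Fbw7 with reduced substrate affinity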
Starred values were filed as active, the others as inactive; x = no result shown.

SMILES	TEAD-YAP block	GPR151 activ	MITF inh	FBW7 act
CC(=O)N1CCCC(c2nnc(-c3ccccc3F)s2)C1 (centres undefined)	81.8*	-6.0	-0.9	-0.1
CNC(=O)c1ccccc1Nc1cc(NC(=O)C2CCc3ccccc32)ncc1C(F)(F)F (centres undefined)	78.7*	-2.4	15.6	0.0
CCOC(=O)C1CCCN(Cc2cc(Cl)c3cccnc3c2O)C1 (centres undefined)	15.5	0.3	35.6	-0.5
Cn1c(-c2ccccc2)cn2cc(-c3ccccc3)nc12	100.0*	-2.3	-9.3	-0.1
Oc1c(Cl)cc(Cl)cc1/C=N/Nc1nc2ccccc2[nH]1	60.7*	0.4	-22.3	-0.1
CC1CCN(CCNC(=O)CCCCCn2c(=S)[nH]c3cc4c(cc3c2=O)OCO4)CC1	-0.3	-1.2	-6.4	0.0
Cc1nc2ccccc2nc1N/N=C/c1ccc(O)c(C)c1O	-13.9	-0.5	-0.9	0.0
N#C/C(=C\c1cc([N+](=O)[O-])ccc1Cl)c1nn(CCO)c(N)c1C#N	67.5*	-0.1	9.5	-0.2
CCc1cccc(Nc2c(-c3ccc(OC)cc3)c(=O)c2=O)c1	-8.2	0.9	6.0	0.7
Cc1ccccc1-n1ncc(C(C)NC(=O)c2c(C)nc3sccn23)c1C (centres undefined)	59.0*	0.2	-3.9	0.8
CCOC(=O)C1=C(C)OC(N)=C(C#N)C1c1ccc(OC)c(OC)c1 (centres undefined)	-0.6	-0.1	-0.4	-0.1
NC(=O)c1ccccc1NC(=O)c1ncoc1-c1ccccc1C(F)(F)F	49.2*	-2.0	-0.3	0.1
O=C(Nc1ccc2oc(-c3ccccc3F)nc2c1)c1ccc(Br)cc1	1.4	-0.8	5.0	0.8
Cn1c(=O)c2c(SCC(=O)c3ccccc3)nc(-c3ccccc3F)nc2n(C)c1=O	-9.2	1.0	1.5	0.1
CCc1ccc(/C=N/NC(=O)c2ccccn2)cc1	29.6	-5.1	3.7	-0.1
O=C(/C=C/c1ccc(F)cc1)NC1CC2CCC1C2 (centres undefined)	-43.2	4.5	9.8	0.0
Cc1c(C(=O)Nc2nc3ccccc3s2)sc2nc(C)n(C)c(=O)c12	44.5*	-1.6	0.2	0.2
CCOC(=O)c1cnn(-c2ccc(Cl)nn2)c1/N=C/N(C)C	0.6	-0.4	-4.0	0.1
CCc1ccccc1N(CC(=O)NCCC(C)C)C(=O)CCC(=O)Nc1ccccn1	-4.6	1.0	3.0	0.1
O=C(Nc1cccc(-c2nc3ccccc3o2)c1)c1cccc(Cl)c1Cl	10.0	-0.5	0.6	0.1
COc1ccc2c(c1)sc(C)[n+]2CCCS(=O)(=O)O	0.1	-1.4	-11.4	0.0
CC(=O)Nc1cccc(NC(=O)Nc2cccc([N+](=O)[O-])c2)c1	-1.3	2.9	11.0	0.0
O=C(Nc1ccccc1C(=O)NCCc1ccccc1)c1ccccc1Cl	13.1	1.1	31.4	0.1
COc1ccc(CCNC(=O)C(=O)NCCCN2CCOCC2)cc1	-0.1	-1.9	1.3	0.7
Nc1cccc(-c2nc(Nc3ccccc3)c3ncn(-c4ccsc4)c3n2)c1	49.4*	-0.1	1.1	0.0
SMILES	TEAD-YAP block	GPR151 activ	MITF inh	FBW7 act
Cc1nc2cc(Cl)c([N+](=O)[O-])cc2s1	1.1	2.5	2.5	2.0*
O=S(=O)(Nc1cccc(N2CCC(NCCn3ccnc3)CC2)c1)c1ccc(F)cc1	5.7	-0.5	-1.6	-0.5
COc1ccc(-c2cn3cc(-c4ccc(F)cc4)nc3n2C)cc1	91.6*	0.0	2.2	-0.2
O=C(N/N=C/c1ccccc1)C1COc2ccccc2O1 (centres undefined)	37.3*	2.7	-0.3	-0.1
CC1CN(CCC(=O)NCC(C)(C)N2CCOCC2)Cc2cc(Cl)ccc2O1 (centres undefined)	-0.2	-0.5	-7.9	0.0
O=C(CSc1n[nH]c(-c2ccccc2)n1)Nc1cccc2ccccc12	53.4*	1.3	-2.3	0.0
C/C(CC(=O)Nc1ccc(C)cc1)=N\NC(=O)c1cccc(O)c1	35.1*	-2.9	9.4	0.3
CC(=O)Nc1ccnn1C1CCN(Cc2ccc(-c3ccccc3)cc2)CC1	-17.4	0.2	14.0	0.2
O=C(CSCC(=O)Nc1cccc(C(F)(F)F)c1)Nc1cccc(C(F)(F)F)c1	3.6	1.0	-1.6	-0.2
COc1ccc(-c2nc(NCc3nc4ccccc4[nH]3)c3ncn(-c4ccsc4)c3n2)cn1	78.1*	-0.6	-0.1	0.8
CCn1c(SCC(=O)Nc2ccc(OC)cc2)nnc1-c1cccs1	10.0	0.8	5.3	0.2
COc1ccc(C(c2ccc3cccnc3c2O)N2CCCC2)cc1 (centres undefined)	83.8*	-0.1	19.4	-0.2
O=c1oc2cc(Br)c(O)c(Br)c2s1	-3.8	0.3	58.6*	-0.5
C[C@H](c1ccccc1)n1c(=O)[nH]c2ncc(-c3ccc(C(N)=O)cc3)nc21	-11.3	1.8	-13.7	-0.5
CN1CCN(c2ccc(-c3cccc(C(=O)Nc4ccc(N5CCOCC5)cc4)n3)cc2)CC1	-24.3	-0.2	13.8	-0.3
O=[N+]([O-])c1cc(NC2OC(CO)C(OC3OC(CO)C(O)C(O)C3O)C(O)C2O)ccc1Cl (centres undefined)	2.4	1.3	8.0	0.1
COc1ccc(NC(=O)C23CC4CC(CC(C4)C2)C3)cc1	2.9	3.6	-9.0	-0.3
N#CC1=C2SCN(Cc3ccccc3)CN2C(=O)CC1c1ccccc1[N+](=O)[O-] (centres undefined)	6.9	2.0	8.4	-0.1
Cc1c(Cl)cccc1NC(=O)C1CCN(C(=O)Cc2ccccc2)CC1	4.0	0.4	-1.1	0.0
Cc1cc(C(=O)CSc2nnc3ccccn23)c(C)n1Cc1ccco1	61.3*	-3.0	1.3	-0.1
CCCc1nc2ccccc2n1C(=O)CCC(=O)O	11.2	1.1	7.9	0.0
COc1ccc(CCNC(=O)c2cnc(SC)nc2C)cc1OC	-2.1	0.1	-8.6	-0.1
CC(=O)Nc1nc(-c2ccc(Cl)cc2Cl)cs1	50.0*	1.4	-4.0	0.1
Cc1ccc2nc(-c3cc(NC(=O)COc4ccccc4C)ccc3Cl)oc2c1	5.8	-1.5	19.9	0.2
COc1cccc(/C(C)=N/NC(=O)c2cc(-c3ccncc3)nc3ccccc23)c1	48.8*	-0.8	0.5	-0.1
SMILES	TEAD-YAP block	GPR151 activ	MITF inh	FBW7 act
COc1cc(NC(=O)c2ccc3nc(-c4ccc(C(N)=O)cc4)sc3c2)cc(OC)c1OC	46.1*	-1.3	-3.0	0.2
O=[N+]([O-])c1ccc(C(Nc2ccccn2)c2ccc3cccnc3c2O)cc1 (centres undefined)	71.9*	-0.5	14.7	-1.1
Cc1cc(N/N=C/c2cc([N+](=O)[O-])ccc2O)nc(-c2ccccc2O)n1	77.4*	0.1	-11.6	-0.1
COc1ccccc1CNc1ccc(C(=O)Nc2ccc(C(C)C)cc2)cc1[N+](=O)[O-]	-8.2	-0.1	-1.5	-0.1
O=C(CC1C(=O)N(c2ccccc2)C(=S)N1Cc1ccc2c(c1)OCO2)NCCc1ccccc1 (centres undefined)	6.5	0.8	-10.9	0.1
O=C(c1cc2cc(Br)ccc2oc1=O)N1CCN(c2ccc(Cl)c(Cl)c2)CC1	13.9	0.1	3.4	0.2
COc1ccc(-c2cncc3ccc(C(=O)NCc4cnc(C)cn4)nc23)cc1	70.3*	0.0	2.9	-0.1
C=CC[n+]1c(Nc2ccc(NC(C)=O)cc2)sc(C)c1-c1ccccc1	32.6*	0.3	13.5	-0.2
CC(=O)Nc1ccc(Nc2nc(Nc3cnccn3)nc3c2ncn3-c2ccsc2)cc1	28.9	4.1	7.0	3.7*
O=C1NC(Cc2ccccc2)C(=O)N1Cc1ccc(Br)cc1F (centres undefined)	-1.9	-0.9	22.4	0.6
